# Assay results published in PubChem BioAssay (NCATS).
# Inconclusive results are not listed. Entries that show only a call come without a potency. Activity calls are given as the source filed them. Calls come from the whole dose curve; as a rule, active = well fitted inhibition curve with a large enough effect; inconclusive = small, poorly fitted or top-dose-only effect; inactive = flat fitted curve, though single readings scatter. Peptide text beside a SMILES is read from it.
# System: not listed separately
# Assay: qHTS profiling for inhibitors of Plasmodium falciparum proliferation (AID 504749); note: nearly all actives have a fitted effect of over 60% in size
# Conditions: P. falciparum in erythrocytes, SYBR Green DNA, 72 h; parasite line A
# In short: (§1)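 In a 72 h erythrocytic culture (37 C, humidified, 5% CO2) at 2.5% hematocrit and 0.3% starting parasitemia, compounds were tested; SYBR Green I in detergent lysis buffer stained parasite DNA overnight.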
# Potency is the fitted concentration of half-maximal effect.
row,SMILES,Potency
1,NC(C(=O)O)[C@@H]1CC(Cl)=NO1 (stereo partly specified),1260 nM (active)
2,COC1C=CO[C@@]2(C)Oc3c(C)c(O)c4c(O)c(c5c(nc6cc(C)ccn65)c4c3C2=O)NC(=O)/C(C)=C\C=CC(C)C(O)[C@@H](C)C(O)C(C)[C@@H](OC(C)=O)C1C (stereo partly specified),14100 nM (active)
3,CO[C@]12C(COC(N)=O)C3=C(C(=O)C(C)=C(N)C3=O)N1CC1NC12 (stereo partly specified),1260 nM (active)
4,COC1C=CO[C@@]2(C)Oc3c(C)c(O)c4c(O)c(c(C=NN5CCN(C)CC5)c(O)c4c3C2=O)NC(=O)/C(C)=C\C=CC(C)C(O)[C@@H](C)C(O)C(C)[C@H](OC(C)=O)C1C (stereo partly specified),3980 nM (active)
5,COc1cc(C2c3cc4c(cc3C(O[C@@H]3OC5COC(c6cccs6)OC5C(O)C3O)C3COC(=O)C23)OCO4)cc(OC)c1O (stereo partly specified),1120 nM (active)

# Same assay, conditions: P. falciparum in erythrocytes, SYBR Green DNA, 72 h; parasite line B
row,SMILES,Potency
1,NC(C(=O)O)[C@@H]1CC(Cl)=NO1 (stereo partly specified),2820 nM (active)
2,COC1C=CO[C@@]2(C)Oc3c(C)c(O)c4c(O)c(c5c(nc6cc(C)ccn65)c4c3C2=O)NC(=O)/C(C)=C\C=CC(C)C(O)[C@@H](C)C(O)C(C)[C@@H](OC(C)=O)C1C (stereo partly specified),10000 nM (active)
3,CO[C@]12C(COC(N)=O)C3=C(C(=O)C(C)=C(N)C3=O)N1CC1NC12 (stereo partly specified),1260 nM (active)
4,COC1C=CO[C@@]2(C)Oc3c(C)c(O)c4c(O)c(c(C=NN5CCN(C)CC5)c(O)c4c3C2=O)NC(=O)/C(C)=C\C=CC(C)C(O)[C@@H](C)C(O)C(C)[C@H](OC(C)=O)C1C (stereo partly specified),3980 nM (active)
5,COc1cc(C2c3cc4c(cc3C(O[C@@H]3OC5COC(c6cccs6)OC5C(O)C3O)C3COC(=O)C23)OCO4)cc(OC)c1O (stereo partly specified),2000 nM (active)

# System: 3D7
# Assay: as above
# Conditions: P. falciparum in erythrocytes, SYBR Green DNA, 72 h; series mostly up to 12.8 µM
# In short: as §1
row,SMILES,Potency
1,CN(C)CCCOC1C(C(O)CO)OC2OC(C)(C)O[C@@H]21 (stereo partly specified),inactive
2,CCC(C)C(=O)OC1CCC=C2C=CC(C)C(CCC3CC(O)CC(=O)O3)[C@@H]21 (stereo partly specified),inactive
3,CC(=O)OC1CCC2C3CCc4cc(O)ccc4C3CCC12C (stereo unspecified),inactive
4,CC[C@@]12CCCN3CCc4c(n(c5ccccc45)[C@](O)(C(=O)OC)C1)C32 (stereo partly specified),inactive
5,NC(C(=O)O)[C@@H]1CC(Cl)=NO1 (stereo partly specified),1000 nM (active)
6,CN1CC(=O)N=C1N,inactive
7,OCC1OC([S-])[C@H](O)C(O)C1O.[Au+] (stereo partly specified),inactive
8,CC(C)C1CCC(C(=O)NC(Cc2ccccc2)C(=O)O)CC1 (stereo unspecified),inactive
9,CCC(CCC(C)C1CCC2C3CC=C4CC(O)CC[C@@]4(C)C3CC[C@@]12C)C(C)C (stereo partly specified),inactive
10,C[C@]12CCC(=O)C=C1CCC1C2C(=O)C[C@]2(C)C1CC[C@]2(O)C(=O)CO (stereo partly specified),inactive
11,OCC1O[C@H](OC2C(CO)O[C@@](O)(CO)C2O)C(O)C(O)C1O (stereo partly specified),inactive
12,CC1(C)OC2CO[C@]3(COS(N)(=O)=O)OC(C)(C)OC3C2O1 (stereo partly specified),inactive
13,CC1(C)OC2CC(=O)OC[C@@]23C1CC(=O)[C@]1(C)C3CC[C@@]2(C)C(c3ccoc3)OC(=O)C3O[C@@]321 (stereo partly specified),inactive
14,CCOC(=O)C1=CC(OC(CC)CC)C(NC(C)=O)C(N)C1 (stereo unspecified),inactive
15,COC1C=CO[C@@]2(C)Oc3c(C)c(O)c4c(O)c(c5c(nc6cc(C)ccn65)c4c3C2=O)NC(=O)/C(C)=C\C=CC(C)C(O)[C@@H](C)C(O)C(C)[C@@H](OC(C)=O)C1C (stereo partly specified),12600 nM (active)
16,COC(=O)C(Cc1ccccc1)NC(=O)C(N)CC(=O)O (stereo not drawn) (H-Asp-Phe-OMe; configuration not given here),inactive
17,C[C@]12C=CC(=O)C=C1CCC1C2C(O)C[C@]2(C)C1CC[C@]2(O)C(=O)CO (stereo partly specified),inactive
18,CC1(C)S[C@H]2C(NC(=O)[C@@H](N)c3ccc(O)cc3)C(=O)N2[C@@H]1C(=O)O (stereo partly specified),inactive
19,CC(C)=CCC[C@](C)(O)C1CC=C(C)CC1 (stereo partly specified),inactive
20,C[C@]1(c2ccccc2)OC(C(=O)O)=CC1=O,inactive
21,CC(=O)N[C@H](CC(C)C)C(=O)O,inactive
22,COc1ccc2cc(C(C)CO)ccc2c1 (stereo unspecified),inactive
23,COC1C=CO[C@@]2(C)Oc3c(C)c(O)c4c(O)c(c(C=NN5CCN(C)CC5)c(O)c4c3C2=O)NC(=O)/C(C)=C\C=CC(C)C(O)[C@@H](C)C(O)C(C)[C@H](OC(C)=O)C1C (stereo partly specified),2000 nM (active)
24,CC1CCC(C(C)C)C(=O)C1 (stereo unspecified),inactive
25,CNC1CC(N)[C@H](O)[C@@H](O[C@@H]2OC(CO)C3OC4(OC(C(N)CO)C(O)C(O)C4O)O[C@@H]3[C@H]2O)C1O (stereo partly specified),inactive
26,CCCC(=O)O[C@]1(C(=O)CO)CCC2[C@@H]3CCC4=CC(=O)CC[C@]4(C)C3C(O)C[C@]21C (stereo partly specified),inactive
